Results reported in the supplement of paper PMC6992640.

How the values were obtained:
HCI01 = cells of a triple-negative basal-like breast cancer xenograft; test: cell viability of combination (% of vehicle); higher = less cytotoxic; details: 1 µM; 72 h; partner dose: 10 nM
Experimental: (§1)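 PDX cells were treated for 72 h with each drug at 1 µM plus afatinib (10 nM; 1 µM for WHIM30). Luciferase viability is expressed as percent of vehicle.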

WHIM2 = cells of a triple-negative basal-like breast cancer xenograft; test: as above; details: 1 µM; 72 h; partner dose: 10 nM
Experimental: as §1

## COc1cc2c(Oc3ccc(NC(=O)C4(C(=O)Nc5ccc(F)cc5)CC4)cc3F)ccnc2cc1OCCCN1CCOCC1 + CN(C)C/C=C/C(=O)Nc1cc2c(Nc3ccc(F)c(Cl)c3)ncnc2cc1O[C@H]1CCOC1 [Afatinib]
HCI01
  cell viability of combination: 33.9
WHIM2
  cell viability of combination: 37.7

## CCOc1cc2ncc(C#N)c(Nc3ccc(F)c(Cl)c3)c2cc1NC(=O)C=CCN(C)C [Pelitinib (EKB-569)] + CN(C)C/C=C/C(=O)Nc1cc2c(Nc3ccc(F)c(Cl)c3)ncnc2cc1O[C@H]1CCOC1 [Afatinib]
HCI01
  cell viability of combination: 72.1
WHIM2
  cell viability of combination: 22.1

## COC(=O)NC(C(=O)N1CCCC1c1ncc(-c2ccc(-c3ccc(-c4cnc(C5CCCN5C(=O)C(NC(=O)OC)C(C)C)[nH]4)cc3)cc2)[nH]1)C(C)C (stereo not given) + CN(C)C/C=C/C(=O)Nc1cc2c(Nc3ccc(F)c(Cl)c3)ncnc2cc1O[C@H]1CCOC1 [Afatinib]
HCI01
  cell viability of combination: 48.3
WHIM2
  cell viability of combination: 46.3

## CC[C@H](C)[C@H]1O[C@]2(CC[C@@H]1C)C[C@@H]1C[C@@H](C/C=C(\C)[C@@H](O[C@H]3C[C@H](OC)[C@@H](O[C@H]4C[C@H](OC)[C@@H](O)[C@H](C)O4)[C@H](C)O3)[C@@H](C)/C=C/C=C3\CO[C@@H]4[C@H](O)C(C)=C[C@@H](C(=O)O1)[C@]34O)O2 [Ivermectin] + CN(C)C/C=C/C(=O)Nc1cc2c(Nc3ccc(F)c(Cl)c3)ncnc2cc1O[C@H]1CCOC1 [Afatinib]
HCI01
  cell viability of combination: 46
WHIM2
  cell viability of combination: 44.5

## CC(C)(C)NC(=O)C1CC2CCCCC2CN1CC(O)C(Cc1ccccc1)NC(=O)C(CC(N)=O)NC(=O)c1ccc2ccccc2n1.CS(=O)(=O)O (stereo not given) [Saquinavir mesylate] + CN(C)C/C=C/C(=O)Nc1cc2c(Nc3ccc(F)c(Cl)c3)ncnc2cc1O[C@H]1CCOC1 [Afatinib]
HCI01
  cell viability of combination: 48.2
WHIM2
  cell viability of combination: 47.9

## CN(C)c1ccc(O)c2c1CC1CC3C(N(C)C)C(=O)C(C(N)=O)=C(O)C3(O)C(=O)C1=C2O.Cl (stereo not given) [Minocycline HCl] + CN(C)C/C=C/C(=O)Nc1cc2c(Nc3ccc(F)c(Cl)c3)ncnc2cc1O[C@H]1CCOC1 [Afatinib]
HCI01
  cell viability of combination: 66.6
WHIM2
  cell viability of combination: 49.9

## COc1ccc(C[C@H](N)C(=O)N[C@@H]2[C@H](O)[C@H](n3cnc4c(N(C)C)ncnc43)O[C@@H]2CO)cc1.Cl.Cl [Puromycin dihydrochloride] + CN(C)C/C=C/C(=O)Nc1cc2c(Nc3ccc(F)c(Cl)c3)ncnc2cc1O[C@H]1CCOC1 [Afatinib]
HCI01
  cell viability of combination: 69.5
WHIM2
  cell viability of combination: 82.6

## CCCCCCCCCCCC1=C(O)C(=O)C=C(O)C1=O [Embelin] + CN(C)C/C=C/C(=O)Nc1cc2c(Nc3ccc(F)c(Cl)c3)ncnc2cc1O[C@H]1CCOC1 [Afatinib]
HCI01
  cell viability of combination: 52.9
WHIM2
  cell viability of combination: 42.9

## Cc1nc(NC(=O)N2CCCC2C(N)=O)sc1-c1ccnc(C(C)(C)C(F)(F)F)c1 (stereo not given) + CN(C)C/C=C/C(=O)Nc1cc2c(Nc3ccc(F)c(Cl)c3)ncnc2cc1O[C@H]1CCOC1 [Afatinib]
HCI01
  cell viability of combination: 46.9
WHIM2
  cell viability of combination: 37.9

## CCCCCCCCOc1ccccc1C(=O)Nc1ccc(C(=O)OCC[N+](C)(CC)CC)cc1.[Br-] [Otilonium Bromide] + CN(C)C/C=C/C(=O)Nc1cc2c(Nc3ccc(F)c(Cl)c3)ncnc2cc1O[C@H]1CCOC1 [Afatinib]
HCI01
  cell viability of combination: 52.9
WHIM2
  cell viability of combination: 53.9

## O=C(NC1CCN(CCCCC2(C(=O)NCC(F)(F)F)c3ccccc3-c3ccccc32)CC1)c1ccccc1-c1ccc(C(F)(F)F)cc1 [Lomitapide] + CN(C)C/C=C/C(=O)Nc1cc2c(Nc3ccc(F)c(Cl)c3)ncnc2cc1O[C@H]1CCOC1 [Afatinib]
HCI01
  cell viability of combination: 55
WHIM2
  cell viability of combination: 27.4

## CCCCc1oc2ccccc2c1C(=O)c1cc(I)c(OCCN(CC)CC)c(I)c1.Cl [Amiodarone HCl] + CN(C)C/C=C/C(=O)Nc1cc2c(Nc3ccc(F)c(Cl)c3)ncnc2cc1O[C@H]1CCOC1 [Afatinib]
HCI01
  cell viability of combination: 68.8
WHIM2
  cell viability of combination: 57.7

## CCOC(=O)C1=C(COCCN)NC(C)=C(C(=O)OC)C1c1ccccc1Cl (stereo not given) [Amlodipine] + CN(C)C/C=C/C(=O)Nc1cc2c(Nc3ccc(F)c(Cl)c3)ncnc2cc1O[C@H]1CCOC1 [Afatinib]
HCI01
  cell viability of combination: 58.2
WHIM2
  cell viability of combination: 51.1

## CCN(CC)CCCC(C)Nc1ccnc2cc(Cl)ccc12.O=P(O)(O)O.O=P(O)(O)O (stereo not given) [Chloroquine diphosphate] + CN(C)C/C=C/C(=O)Nc1cc2c(Nc3ccc(F)c(Cl)c3)ncnc2cc1O[C@H]1CCOC1 [Afatinib]
HCI01
  cell viability of combination: 44.6
WHIM2
  cell viability of combination: 34.5

## C=C(c1ccc(C(=O)O)cc1)c1cc2c(cc1C)C(C)(C)CCC2(C)C [Bexarotene] + CN(C)C/C=C/C(=O)Nc1cc2c(Nc3ccc(F)c(Cl)c3)ncnc2cc1O[C@H]1CCOC1 [Afatinib]
HCI01
  cell viability of combination: 51.8
WHIM2
  cell viability of combination: 35.7

## COC(=O)c1ccc2c(c1)NC(=O)C2=C(Nc1ccc(N(C)C(=O)CN2CCN(C)CC2)cc1)c1ccccc1 [Nintedanib (BIBF 1120)] + CN(C)C/C=C/C(=O)Nc1cc2c(Nc3ccc(F)c(Cl)c3)ncnc2cc1O[C@H]1CCOC1 [Afatinib]
HCI01
  cell viability of combination: 45
WHIM2
  cell viability of combination: 22.5

## O=C(C=Cn1cnc(-c2cc(C(F)(F)F)cc(C(F)(F)F)c2)n1)NNc1cnccn1 + CN(C)C/C=C/C(=O)Nc1cc2c(Nc3ccc(F)c(Cl)c3)ncnc2cc1O[C@H]1CCOC1 [Afatinib]
HCI01
  cell viability of combination: 39.3
WHIM2
  cell viability of combination: 41.9

## CC(C)CC(NC(=O)C(CCc1ccccc1)NC(=O)CN1CCOCC1)C(=O)NC(Cc1ccccc1)C(=O)NC(CC(C)C)C(=O)C1(C)CO1 (stereo not given) [Carfilzomib (PR-171)] + CN(C)C/C=C/C(=O)Nc1cc2c(Nc3ccc(F)c(Cl)c3)ncnc2cc1O[C@H]1CCOC1 [Afatinib]
HCI01
  cell viability of combination: 17.5
WHIM2
  cell viability of combination: 26.7

## Nc1ccn(C2OC(CO)C(O)C2O)c(=O)n1 (stereo not given) [Cytarabine] + CN(C)C/C=C/C(=O)Nc1cc2c(Nc3ccc(F)c(Cl)c3)ncnc2cc1O[C@H]1CCOC1 [Afatinib]
HCI01
  cell viability of combination: 44.3
WHIM2
  cell viability of combination: 38.3

## CSc1ccc2c(c1)N(CCC1CCCCN1C)c1ccccc1S2.Cl (stereo not given) [Thioridazine HCl] + CN(C)C/C=C/C(=O)Nc1cc2c(Nc3ccc(F)c(Cl)c3)ncnc2cc1O[C@H]1CCOC1 [Afatinib]
HCI01
  cell viability of combination: 61.8
WHIM2
  cell viability of combination: 47.4

## CNC(=O)c1cc(Oc2ccc(NC(=O)Nc3ccc(Cl)c(C(F)(F)F)c3)c(F)c2)ccn1 [Regorafenib] + CN(C)C/C=C/C(=O)Nc1cc2c(Nc3ccc(F)c(Cl)c3)ncnc2cc1O[C@H]1CCOC1 [Afatinib]
HCI01
  cell viability of combination: 46.8
WHIM2
  cell viability of combination: 44.2

## CNCCC(Oc1ccc(C(F)(F)F)cc1)c1ccccc1.Cl (stereo not given) [Fluoxetine HCl] + CN(C)C/C=C/C(=O)Nc1cc2c(Nc3ccc(F)c(Cl)c3)ncnc2cc1O[C@H]1CCOC1 [Afatinib]
HCI01
  cell viability of combination: 46.4
WHIM2
  cell viability of combination: 43.8

## COc1cc2ncnc(Nc3ccc(F)c(Cl)c3)c2cc1NC(=O)C=CCN1CCCCC1 + CN(C)C/C=C/C(=O)Nc1cc2c(Nc3ccc(F)c(Cl)c3)ncnc2cc1O[C@H]1CCOC1 [Afatinib]
HCI01
  cell viability of combination: 45.1
WHIM2
  cell viability of combination: 29.8

## CC[C@@H]1/C=C(\C)C[C@H](C)C[C@H](OC)[C@H]2O[C@@](O)(C(=O)C(=O)N3CCCC[C@H]3C(=O)O[C@H](/C(C)=C/[C@@H]3CC[C@H](Cl)[C@H](OC)C3)[C@H](C)[C@@H](O)CC1=O)[C@H](C)C[C@@H]2OC [Pimecrolimus] + CN(C)C/C=C/C(=O)Nc1cc2c(Nc3ccc(F)c(Cl)c3)ncnc2cc1O[C@H]1CCOC1 [Afatinib]
HCI01
  cell viability of combination: 51.2
WHIM2
  cell viability of combination: 42.6

## [O-]n1ccccc1=S.[O-]n1ccccc1=S.[Zn+2] [Zinc Pyrithione] + CN(C)C/C=C/C(=O)Nc1cc2c(Nc3ccc(F)c(Cl)c3)ncnc2cc1O[C@H]1CCOC1 [Afatinib]
HCI01
  cell viability of combination: 47.4
WHIM2
  cell viability of combination: 33.9

## Cc1cccc(CN2CCN(C(c3ccccc3)c3ccc(Cl)cc3)CC2)c1.Cl.Cl (stereo not given) [Meclizine 2HCl] + CN(C)C/C=C/C(=O)Nc1cc2c(Nc3ccc(F)c(Cl)c3)ncnc2cc1O[C@H]1CCOC1 [Afatinib]
HCI01
  cell viability of combination: 65.4
WHIM2
  cell viability of combination: 53.1

## CCOc1nc2cccc(C(=O)OC(C)OC(=O)OC3CCCCC3)c2n1Cc1ccc(-c2ccccc2-c2nn[nH]n2)cc1 (stereo not given) [Candesartan Cilexetil] + CN(C)C/C=C/C(=O)Nc1cc2c(Nc3ccc(F)c(Cl)c3)ncnc2cc1O[C@H]1CCOC1 [Afatinib]
HCI01
  cell viability of combination: 55.5
WHIM2
  cell viability of combination: 50.8

## C1=C\COCc2cc(ccc2OCCN2CCCC2)Nc2nccc(n2)-c2cccc(c2)COC/1 [Pacritinib] + CN(C)C/C=C/C(=O)Nc1cc2c(Nc3ccc(F)c(Cl)c3)ncnc2cc1O[C@H]1CCOC1 [Afatinib]
HCI01
  cell viability of combination: 37.8
WHIM2
  cell viability of combination: 38.8

## CNC(=O)c1cc(Oc2ccc(NC(=O)Nc3ccc(Cl)c(C(F)(F)F)c3)c(F)c2)ccn1.Cl [Regorafenib hydrochloride] + CN(C)C/C=C/C(=O)Nc1cc2c(Nc3ccc(F)c(Cl)c3)ncnc2cc1O[C@H]1CCOC1 [Afatinib]
HCI01
  cell viability of combination: 52
WHIM2
  cell viability of combination: 43.3

## Br.Cc1ccc(Sc2ccccc2N2CCNCC2)c(C)c1 + CN(C)C/C=C/C(=O)Nc1cc2c(Nc3ccc(F)c(Cl)c3)ncnc2cc1O[C@H]1CCOC1 [Afatinib]
HCI01
  cell viability of combination: 49.7
WHIM2
  cell viability of combination: 46.7
